Measurements as given in ChEMBL document CHEMBL3988442, “University of Dundee, Small-Polar-MMV Screening Library” (2021).
For some assays here: Potency and affinity values are given separately.

Legend:
Set-up in all cases: scale not given: direction of the effect not stated beside the values
[1] = target: Protein translocase subunit SecA (Escherichia coli (strain K12)) (UniProt P10408); experiment: Assay to Identify E. coli SecA ATPase Inhibitors; format: functional; conditions: 30 µM
[2] = target: T1, Ubiquitin-activating enzyme e1, putative (Leishmania donovani (strain BPK282A1)) (UniProt E9BSI1); experiment: Leishmania donovani Ubiquitin Activating Enzyme (LdE1); format: functional; conditions: 30 µM
T1 sequence (whole entry): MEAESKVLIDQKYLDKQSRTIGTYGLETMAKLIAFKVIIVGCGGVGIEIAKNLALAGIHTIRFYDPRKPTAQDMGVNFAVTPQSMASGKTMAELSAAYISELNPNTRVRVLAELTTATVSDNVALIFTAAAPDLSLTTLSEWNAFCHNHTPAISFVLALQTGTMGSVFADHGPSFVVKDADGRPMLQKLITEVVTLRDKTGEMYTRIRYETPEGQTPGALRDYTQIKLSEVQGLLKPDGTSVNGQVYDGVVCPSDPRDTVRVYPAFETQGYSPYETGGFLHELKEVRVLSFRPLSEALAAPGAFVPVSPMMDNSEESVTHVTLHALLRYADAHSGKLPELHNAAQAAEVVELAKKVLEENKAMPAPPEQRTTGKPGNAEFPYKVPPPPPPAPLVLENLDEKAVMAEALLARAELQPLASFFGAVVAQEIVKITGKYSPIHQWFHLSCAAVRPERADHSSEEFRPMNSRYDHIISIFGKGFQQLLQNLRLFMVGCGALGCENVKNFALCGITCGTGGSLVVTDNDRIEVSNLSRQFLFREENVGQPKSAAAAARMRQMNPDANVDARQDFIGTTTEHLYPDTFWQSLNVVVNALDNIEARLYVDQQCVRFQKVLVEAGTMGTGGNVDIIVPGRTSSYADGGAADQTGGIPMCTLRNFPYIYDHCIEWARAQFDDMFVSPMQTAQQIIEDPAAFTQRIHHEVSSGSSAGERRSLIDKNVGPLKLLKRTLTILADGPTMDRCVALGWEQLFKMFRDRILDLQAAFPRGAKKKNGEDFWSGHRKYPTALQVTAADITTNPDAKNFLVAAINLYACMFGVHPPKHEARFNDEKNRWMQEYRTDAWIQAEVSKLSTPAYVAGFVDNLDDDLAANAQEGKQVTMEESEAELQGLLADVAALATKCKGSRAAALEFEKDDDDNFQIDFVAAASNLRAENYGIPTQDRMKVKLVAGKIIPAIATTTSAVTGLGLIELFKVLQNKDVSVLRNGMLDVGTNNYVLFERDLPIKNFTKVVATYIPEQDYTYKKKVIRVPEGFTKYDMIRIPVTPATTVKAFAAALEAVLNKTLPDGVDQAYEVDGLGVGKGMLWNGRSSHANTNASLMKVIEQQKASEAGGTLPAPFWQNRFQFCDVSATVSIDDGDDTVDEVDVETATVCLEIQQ

[3] = target: AMP-activated protein kinase, AMPK (Homo sapiens) (UniProt P54646+O43741+P54619+Q9UGJ0+Q9Y478+Q13131+Q9UGI9); experiment: AMP-dependent Kinase enzyme assay. An in vitro enzyme assay that detects ADP turnover that is directly proportional to AMPK activity. This uses naive AMPK that is activated during the assay with MK-8722; format: functional; conditions: 30 µM
[4] = target: Sialic acid-binding Ig-like lectin 9 (Homo sapiens) (UniProt Q9Y336); experiment: Hs-Siglec9 ALPHAscreen SOP 20170721; conditions: 10 µM
Sialic acid-binding Ig-like lectin 9 (Homo sapiens), sequence (Q9Y336 whole entry): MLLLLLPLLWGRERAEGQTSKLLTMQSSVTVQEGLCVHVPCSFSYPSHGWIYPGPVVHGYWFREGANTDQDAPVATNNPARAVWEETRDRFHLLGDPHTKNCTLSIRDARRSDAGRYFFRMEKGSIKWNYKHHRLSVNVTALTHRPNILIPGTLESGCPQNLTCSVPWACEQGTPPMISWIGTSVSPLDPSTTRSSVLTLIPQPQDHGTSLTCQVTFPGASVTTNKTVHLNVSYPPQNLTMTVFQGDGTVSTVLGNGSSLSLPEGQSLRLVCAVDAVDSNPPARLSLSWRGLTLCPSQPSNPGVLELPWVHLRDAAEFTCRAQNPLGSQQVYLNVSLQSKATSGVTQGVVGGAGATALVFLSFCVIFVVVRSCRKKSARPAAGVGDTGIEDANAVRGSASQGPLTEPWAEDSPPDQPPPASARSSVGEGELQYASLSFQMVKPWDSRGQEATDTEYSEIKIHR

Trypanosoma cruzi = experiment: Trypanosoma cruzi phosphomannomutase and mannose-1-phosphate guanylyltransferase assay; format: functional; conditions: 10 µM
[5] = target: T2, Arginase-2, mitochondrial (Homo sapiens) (UniProt P78540); experiment: in vitro enzyme assay to detect the production of urea directly proportional to the activity of Arginase II; format: functional; conditions: 33.3 µM; also: in the data most compounds retested in dose-response had high values
T2 sequence (whole entry): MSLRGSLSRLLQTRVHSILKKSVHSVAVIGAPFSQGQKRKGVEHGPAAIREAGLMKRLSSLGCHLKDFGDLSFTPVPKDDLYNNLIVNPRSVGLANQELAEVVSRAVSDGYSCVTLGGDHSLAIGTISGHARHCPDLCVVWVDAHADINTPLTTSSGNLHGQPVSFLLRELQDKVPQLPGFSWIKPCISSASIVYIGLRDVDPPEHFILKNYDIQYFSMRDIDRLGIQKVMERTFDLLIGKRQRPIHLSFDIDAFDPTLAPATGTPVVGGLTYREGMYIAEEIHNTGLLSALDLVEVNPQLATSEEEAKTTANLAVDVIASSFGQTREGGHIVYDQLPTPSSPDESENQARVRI

[6] = target: T3, Proteasome subunit beta (Trypanosoma cruzi) (UniProt O96673); experiment: Trypanosoma cruzi proteasome chymotrypsin-like activity (TcProtChymo) assay.; also: in the data most compounds retested in dose-response had high values; format: functional; conditions: 9.37 µM
T3 sequence (whole entry): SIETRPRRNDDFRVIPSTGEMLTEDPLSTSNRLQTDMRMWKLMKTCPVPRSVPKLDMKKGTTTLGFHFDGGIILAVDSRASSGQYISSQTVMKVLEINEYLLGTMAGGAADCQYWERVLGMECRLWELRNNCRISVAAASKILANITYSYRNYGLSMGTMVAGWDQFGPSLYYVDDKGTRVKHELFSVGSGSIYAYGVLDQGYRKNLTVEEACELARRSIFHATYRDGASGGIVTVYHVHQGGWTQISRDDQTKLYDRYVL

Homo sapiens = species: Homo sapiens; experiment: To identify inhibition of the IFN signalling (Jak-Stat) pathway via expression of an eGFP reporter gene under the control of an IFN-stimulated response element (ISRE) containing MxA promoter.; format: functional; conditions: 30 µM
[7] = target: T4, Tyrosyl-tRNA synthetase, putative (Trypanosoma cruzi (strain CL Brener)) (UniProt Q4DSP6); experiment: Trypanosoma cruzi tyrosyl tRNA synthetase (TcYRS) _High Tyrosine SOP; format: functional; conditions: 30 µM; also: in the data most compounds retested in dose-response had high values
T4 sequence (whole entry): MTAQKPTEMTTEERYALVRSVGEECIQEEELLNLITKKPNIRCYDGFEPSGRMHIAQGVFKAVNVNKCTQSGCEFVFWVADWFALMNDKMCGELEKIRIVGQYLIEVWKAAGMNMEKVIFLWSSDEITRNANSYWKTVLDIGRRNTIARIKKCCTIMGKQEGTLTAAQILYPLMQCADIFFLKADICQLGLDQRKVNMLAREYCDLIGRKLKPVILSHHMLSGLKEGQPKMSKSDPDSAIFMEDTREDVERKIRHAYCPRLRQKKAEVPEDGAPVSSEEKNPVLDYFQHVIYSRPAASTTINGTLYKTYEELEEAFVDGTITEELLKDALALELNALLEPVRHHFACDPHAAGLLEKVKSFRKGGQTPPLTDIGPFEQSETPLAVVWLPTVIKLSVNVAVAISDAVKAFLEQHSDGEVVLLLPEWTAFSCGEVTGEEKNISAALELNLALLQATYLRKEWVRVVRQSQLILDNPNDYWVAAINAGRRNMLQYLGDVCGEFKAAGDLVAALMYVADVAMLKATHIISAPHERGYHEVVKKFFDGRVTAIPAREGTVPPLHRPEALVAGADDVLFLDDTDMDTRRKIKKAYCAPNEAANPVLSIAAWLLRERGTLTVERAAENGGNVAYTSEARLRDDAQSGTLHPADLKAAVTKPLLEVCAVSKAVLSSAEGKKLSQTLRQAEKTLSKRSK

[8] = target: T4, Tyrosyl-tRNA synthetase, putative (Trypanosoma cruzi (strain CL Brener)); experiment: Trypanosoma cruzi tyrosyl tRNA synthetase (TcYRS) SOP; format: functional; conditions: 30 µM
[9] = target: Chromo domain-containing protein 1 (Saccharomyces cerevisiae (strain ATCC 204508 / S288c) (Baker's yeast)) (UniProt P32657); experiment: ScCHD-1 Enzyme Inhibition Assay; format: functional; conditions: 30 µM; also: in the data most compounds retested in dose-response had high values
Chromo domain-containing protein 1 (Saccharomyces cerevisiae (strain ATCC 204508 / S288c) (Baker's yeast)), sequence (P32657 whole entry, the tested form may be a part): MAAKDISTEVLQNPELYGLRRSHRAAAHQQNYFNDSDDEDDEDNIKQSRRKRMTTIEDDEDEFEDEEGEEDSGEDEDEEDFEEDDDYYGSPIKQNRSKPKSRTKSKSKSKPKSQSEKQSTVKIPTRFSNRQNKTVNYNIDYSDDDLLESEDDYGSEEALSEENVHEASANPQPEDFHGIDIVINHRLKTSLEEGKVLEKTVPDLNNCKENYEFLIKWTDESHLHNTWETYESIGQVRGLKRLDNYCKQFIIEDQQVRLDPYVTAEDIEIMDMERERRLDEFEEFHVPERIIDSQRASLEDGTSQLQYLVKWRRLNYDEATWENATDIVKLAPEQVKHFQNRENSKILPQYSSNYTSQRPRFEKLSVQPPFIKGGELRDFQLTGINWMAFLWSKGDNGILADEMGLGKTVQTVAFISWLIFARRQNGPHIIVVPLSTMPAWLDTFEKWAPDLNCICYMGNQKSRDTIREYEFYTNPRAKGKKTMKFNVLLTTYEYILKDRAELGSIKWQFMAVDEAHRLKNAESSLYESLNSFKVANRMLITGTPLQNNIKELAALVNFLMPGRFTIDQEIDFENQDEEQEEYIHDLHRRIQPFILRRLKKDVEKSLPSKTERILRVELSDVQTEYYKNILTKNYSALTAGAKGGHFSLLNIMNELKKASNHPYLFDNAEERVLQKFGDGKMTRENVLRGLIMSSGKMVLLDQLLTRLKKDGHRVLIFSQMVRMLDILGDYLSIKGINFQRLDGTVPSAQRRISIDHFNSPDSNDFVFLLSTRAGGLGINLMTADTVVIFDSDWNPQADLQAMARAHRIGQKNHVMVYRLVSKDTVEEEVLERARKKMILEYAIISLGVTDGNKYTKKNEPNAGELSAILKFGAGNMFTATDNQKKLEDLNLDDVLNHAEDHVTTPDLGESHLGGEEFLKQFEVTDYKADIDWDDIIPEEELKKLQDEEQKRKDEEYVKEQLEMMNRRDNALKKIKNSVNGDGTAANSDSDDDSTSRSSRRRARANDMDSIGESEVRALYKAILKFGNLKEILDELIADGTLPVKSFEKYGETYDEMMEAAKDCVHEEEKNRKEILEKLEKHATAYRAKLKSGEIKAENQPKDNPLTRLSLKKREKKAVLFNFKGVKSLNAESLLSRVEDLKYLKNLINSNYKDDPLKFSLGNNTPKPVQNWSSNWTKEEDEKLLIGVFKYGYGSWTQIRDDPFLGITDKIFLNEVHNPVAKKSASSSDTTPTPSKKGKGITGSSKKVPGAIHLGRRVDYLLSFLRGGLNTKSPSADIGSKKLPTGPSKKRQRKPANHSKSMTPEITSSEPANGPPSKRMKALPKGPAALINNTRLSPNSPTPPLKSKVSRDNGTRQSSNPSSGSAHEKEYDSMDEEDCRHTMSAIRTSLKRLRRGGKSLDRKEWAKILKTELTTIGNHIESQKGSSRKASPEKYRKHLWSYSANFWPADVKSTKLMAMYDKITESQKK

Protein translocase subunit SecA (Escherichia coli (strain K12)), sequence (P10408 whole entry): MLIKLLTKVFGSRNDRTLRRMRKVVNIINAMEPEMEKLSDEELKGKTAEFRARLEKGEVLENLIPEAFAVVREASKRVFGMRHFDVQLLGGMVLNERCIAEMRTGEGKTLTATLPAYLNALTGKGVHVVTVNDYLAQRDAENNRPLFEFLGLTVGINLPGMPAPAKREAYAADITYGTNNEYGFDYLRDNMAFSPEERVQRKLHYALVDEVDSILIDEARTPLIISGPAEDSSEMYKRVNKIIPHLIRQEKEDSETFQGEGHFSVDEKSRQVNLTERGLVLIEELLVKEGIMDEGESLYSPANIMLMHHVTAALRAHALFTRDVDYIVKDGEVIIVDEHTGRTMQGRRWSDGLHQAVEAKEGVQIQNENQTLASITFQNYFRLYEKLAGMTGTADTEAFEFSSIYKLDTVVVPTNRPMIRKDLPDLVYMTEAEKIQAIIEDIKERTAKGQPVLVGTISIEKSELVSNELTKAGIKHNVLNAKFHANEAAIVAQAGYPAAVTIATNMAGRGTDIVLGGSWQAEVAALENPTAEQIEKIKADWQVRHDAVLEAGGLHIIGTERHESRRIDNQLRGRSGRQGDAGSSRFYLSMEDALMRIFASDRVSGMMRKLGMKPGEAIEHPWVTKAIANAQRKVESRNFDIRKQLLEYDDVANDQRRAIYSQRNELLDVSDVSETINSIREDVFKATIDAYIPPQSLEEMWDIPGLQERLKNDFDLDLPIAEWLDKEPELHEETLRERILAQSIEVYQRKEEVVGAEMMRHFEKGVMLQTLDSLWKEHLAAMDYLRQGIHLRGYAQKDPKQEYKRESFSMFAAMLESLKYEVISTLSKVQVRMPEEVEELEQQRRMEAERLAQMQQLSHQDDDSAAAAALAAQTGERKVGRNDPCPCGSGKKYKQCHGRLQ

SMILES | Percent Effect [1] | Percent Effect [2] | Percent Effect [3] | Percent Effect [4] | Percent Effect (Trypanosoma cruzi) | Percent Effect [5] | Percent Effect [6] | Percent Effect (Homo sapiens) | Percent Effect [7] | Percent Effect [8] | Percent Effect [9]
COCc1noc(C2(c3ccc(Br)cc3)CCOCC2)n1 | -2.85% | -2.7% | 1.95% | -4.39% | -6.95% | 1.91% | 9.83% | 4.48% | -1.59% | 4.88% | -3.06%
CCc1nnc2n1CCN(C(=O)c1cc3ccc(F)cc3nc1C)C2 | -5.47% | 15.6% | 4.64% | 3.18% | 1.12% | -3.92% | 6.59% | -1.03% | 11.7% | 21.9% | -6.09%
COc1cn(-c2ccccc2)nc1C(=O)NCCCN1CCCC(C)C1 (stereo not given) | -5.93% | 0% | 1.22% | 18% | 2.62% | 0.356% | -2.2% | 5.68% | 4.85% | 9.76% | -1.59%
CC(C)c1n[nH]c(C2CN(C(=O)CCCn3cccn3)CCO2)n1 (stereo not given) | 0.0152% | -6.94% | -4.76% | -7.03% | -2.43% | 2.21% | 11.6% | -1.34% | -1.05% | 0% | 0.954%
COc1cccc(CN(C)Cc2ccc(C#N)cc2)c1OC | -2.85% | -5.41% | 2.32% | -6% | 0.586% | -1.67% | 7.86% | -3.25% | 4.95% | -3.66% | -5.17%
Cn1cc(CN2C[C@@H]3CN(Cc4ccoc4)CCO[C@@H]3C2)cn1 | -1.93% | 7.79% | 7.44% | 0.861% | -2.07% | 7.1% | 1.57% | 10.9% | 0% | 16.7% | -4.4%
N#Cc1cc(NC(=O)C2CC=CC2)ccc1N1CCC(O)CC1 | -3.63% | 2.7% | -2.38% | 4.36% | -0.193% | 1.91% | 7.41% | 0.178% | 2.65% | 7.32% | -2.26%
COc1ccc(CNC(=O)NC(C)Cn2cccn2)cc1O (stereo not given) | -1.61% | 5.2% | -4.12% | 3.12% | 2.64% | -1.47% | 3.15% | 25.9% | 3.81% | 11.8% | -15.6%
CN1CCC(NC(=O)NCCNc2ccccn2)CC1 | -2.67% | 16.2% | -6.97% | 16.2% | 4.92% | 3.14% | 16.5% | 5.52% | 3.96% | 15.8% | -6.11%
Cn1nc(C2CCCN(Cc3cccc(F)c3)C2)c2nccnc21 (stereo not given) | -3.38% | 9.46% | 9.97% | 14.6% | 6.13% | -1.62% | 9.05% | 13.8% | 2.15% | 16.9% | -15.8%
